{
  "source": "PubChem BioAssay",
  "data": [
    {"assay": "compounds binding Alexa647 anti-His antibody – biochemical, small-molecule microarray, 635 nm fluorescence, artefact control for SMM control protein annotation, primary screen (AID 1128);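 also: score merges feature fluorescence with signal-to-noise for each printed compound spot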", "settings": "higher = more signal", "values": [
      {"compound": "CC(=O)Nc1cc(Br)ccc1C(=O)O", "composite z-score": 0.0952},
      {"compound": "Cc1ccccc1C(O)C1C=CC2C(=O)N(C)C(=O)C2N1N1CCCCC1", "note": "(configuration not stated)", "composite z-score": 1.87},
      {"compound": "[N-]=[N+]=NCc1ccccc1[C@@H]1OC(c2ccc(OCCCO)cc2)=N[C@]1(Cc1ccccc1)C(=O)N1CCCCC1", "composite z-score": 2.4},
      {"compound": "COCC(=C=CC[C@H](O)c1ccc(OCCO)cc1)C[C@H](O)c1cc(Cl)cc(Cl)c1O", "composite z-score": 0.773},
      {"compound": "COC(=O)[C@@]1(Cc2ccc(OC)cc2)[C@H]2c3cc(C(=O)N4CCCC4)n(Cc4ccccn4)c3C[C@H]2CN1C(=O)c1ccccc1", "composite z-score": 2.3},
      {"compound": "COc1ccc([Si](C)(C)[C@@H]2[C@@H](CCn3cc([C@H](O)c4ccccc4)nn3)O[C@]3(C(=O)N(Cc4ccc(N5C(=O)c6cccc7cccc5c67)cc4)c4ccccc43)[C@H]2C)cc1", "composite z-score": 0.448},
      {"compound": "O=C1O[C@@H](c2ccccc2)[C@@H](c2ccccc2)N2[C@@H](c3ccc(O)cc3)[C@]3(C(=O)Nc4ccc(C#CC5(O)CCCCCC5)cc43)[C@@H](C(=O)N3CCCCCCC3)[C@H]12", "composite z-score": 1.47},
      {"compound": "O=C1[C@]2(CO)C=C(Br)[C@@H](C[C@@H]2c2ccccc2)[C@@]12CO2", "composite z-score": 0.123},
      {"compound": "COCCOC(=O)N1C(=O)[C@@]2(c3cc(C#CCCO)ccc31)[C@H](c1ccccc1OCCO)N1[C@H](c3ccccc3)[C@H](c3ccccc3)OC(=O)[C@H]1[C@@H]2C(=O)N1CCN(c2ncccn2)CC1", "composite z-score": 1.64},
      {"compound": "CC=CC(O)C1C=CC2C(=O)N(c3ccccc3)C(=O)C2N1Nc1ccc(C(C)C)cc1", "note": "(configuration not stated)", "composite z-score": 0.585},
      {"compound": "CC(c1ccccc1)C(O)C1C=CC2C(=O)NC(=O)C2N1Nc1ccccn1", "note": "(configuration not stated)", "composite z-score": 1.28},
      {"compound": "C=CCC(OC(C)=O)[C@@H]1[C@@H](N(Cc2ccc(-c3cccc(C(F)(F)F)c3)o2)C(=O)c2ccc(C)cc2)c2cc(OCCCO)ccc2N1C(=O)c1ccc(-c2ccccc2)cc1", "note": "(some centres not stated)", "composite z-score": -0.488},
      {"compound": "COc1ccc([Si](C)(C)[C@@H]2[C@@H](CC(=O)N3CCC[C@H]3CO)O[C@]3(C(=O)N(C)c4c(Br)cc(C)cc43)[C@H]2C)cc1", "composite z-score": 0.437},
      {"compound": "O=C1O[C@H](c2ccccc2)[C@H](c2ccccc2)N2[C@H]1[C@@H](C(=O)O)[C@]1(C(=O)Nc3ccc(C#CC4=CCCCC4)cc31)[C@H]2c1ccc(OCCO)cc1", "composite z-score": 0.463},
      {"compound": "CCCNC(=O)[C@@]1(c2ccc([N+](=O)[O-])cc2)CC(=O)N(CC23CC4CC(CC(C4)C2)C3)[C@@H]1c1ccc(CO)cc1", "composite z-score": 1.19},
      {"compound": "CC(C)C[C@@H]1NC(=O)[C@H]2C[C@@H](C(=O)NCCCCCCNC(=O)CS)[C@@H](c3cccc(OCCO)c3)N2C1=O", "composite z-score": 1.19},
      {"compound": "Cc1cc(C)c(C(O)C2C=CC3C(=O)N(C)C(=O)C3N2Nc2ccccc2)c(C)c1", "note": "(configuration not stated)", "composite z-score": 1.83},
      {"compound": "O=C1OCCC=C[C@H]2OC34C=CCN(Cc5ccccc5)C(=O)[C@H]3N(CCCO)C(=O)[C@@H]4C12", "note": "(some centres not stated)", "composite z-score": 1.76},
      {"compound": "COCCOC(=O)N1C(=O)[C@@]2(c3cc(C#CCC(C(=O)OC)C(=O)OC)ccc31)[C@H](c1ccc(O)cc1)N1[C@H](c3ccccc3)[C@H](c3ccccc3)OC(=O)[C@H]1[C@@H]2C(N)=O", "composite z-score": 1.54},
      {"compound": "COCCOC(=O)N1C(=O)[C@@]2(c3cc(C#CCC(C(=O)OC)C(=O)OC)ccc31)[C@H](c1ccccc1OCCO)N1[C@H](c3ccccc3)[C@H](c3ccccc3)OC(=O)[C@H]1[C@@H]2C(N)=O", "composite z-score": 2.79},
      {"compound": "C=CCNC(=O)[C@H]1[C@@H]2C(=O)O[C@@H](c3ccccc3)[C@@H](c3ccccc3)N2[C@@H](c2ccc(O)cc2)[C@]12C(=O)N(C(=O)OCCOC)c1ccc(C#CCCO)cc12", "composite z-score": 1.03},
      {"compound": "CC(C)CNC(=O)[C@@H]1c2ccccc2C(=O)N(Cc2cc(C(F)(F)F)cc(C(F)(F)F)c2)[C@H]1c1ccc(CO)cc1", "composite z-score": -0.137},
      {"compound": "O=C(CS)NCCCCCCNC(=O)[C@@H]1C[C@@H]2C(=O)N3CCC[C@H]3C(=O)N2[C@@H]1c1ccc(O)cc1", "composite z-score": 3.73},
      {"compound": "CCCCCCc1nc(CCCc2cc3c(c(CCCCCC)n2)[Si](C(C)C)(C(C)C)OC3)cc2c1[Si](C(C)C)(C(C)C)OC2", "composite z-score": -0.658},
      {"compound": "O=C1O[C@H](c2ccccc2)[C@H](c2ccccc2)N2[C@H]1[C@@H](C(=O)NC[C@H](O)c1ccccc1)[C@]1(C(=O)Nc3ccc(C#CCCO)cc31)[C@H]2c1ccc(O)cc1", "composite z-score": -1.3},
      {"compound": "C=C[C@@H](COC(C)=O)N(Cc1ccccc1[N+](=O)[O-])S(=O)(=O)c1ccc(Br)cc1", "composite z-score": 2.18},
      {"compound": "O=C1N(CCS(=O)(=O)c2ccccc2)Cc2ccccc2C[C@]12N=C(c1ccc(OCCCO)cc1)O[C@@H]2c1ccccc1", "composite z-score": 2.51}
    ]}
  ]
}
